This passage reports composite z-score and z-score results from PubChem BioAssay.

Experiment [1] concerns Wnt5a (protein binding on small-molecule microarray). The experiment can be described thus: Wnt5a binders on small-molecule microarray, primary screen, biophysical, 635/667 nm fluorescence (AID 1142).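 Further: fluorescence read at 667 nm with signal to noise per printed feature.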 The following applies: 635 nm fluorescence, higher = more signal.
A short description of experiment [2]: cell viability in Huh7 cells, primary screen, cytotoxicity control for HCV replication inhibitor project, CellTiter-Glo luminescence, basal, 48 h (AID 1143).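 Further: Huh7 hepatoma cells carrying a hepatitis C replication reporter with no stimulus; test concentration not given here.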 The following applies: Huh7 HCV replicon, higher = more signal, called active from +8 up or from −8 down. On the technique in general: Cellular ATP, detected with luciferase, serves as a proxy for viable cell number.

Experiment [3] in a line: P. aeruginosa biofilm formation inhibitors, primary screen, PAO1 strain, BacTiter-Glo luminescence, LB-PBS (AID 1144). The following applies: 12 h, higher = more signal.
Experiment [4] in a line: CREB reporter modulators without forskolin, primary screen, cell-based, PC12, CRE-LacZ reporter, unstimulated (AID 1145). The following applies: no forskolin, luminescence, 4.5 h, higher = more signal, called active from +8 up or from −8 down.
Experiment [5] is described as follows: CREB reporter modulators under forskolin, primary screen, cell-based, PC12, CRE-LacZ reporter, forskolin-stimulated (AID 1146).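 Further: PC12 cells with 6xCRE LacZ reporter stimulated by forskolin 10 µM; beta-galactosidase reporter signal reflecting CREB driven transcription.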 The following applies: luminescence, 4.5 h, higher = more signal, called active from +8 up or from −8 down.
Experiment [6] concerns the target Streptavidin (Streptomyces avidinii) (UniProt P22629). The experiment can be described thus: streptavidin binders on small-molecule microarray, primary screen, artefact control for SMM compound annotation, biophysical, 635/667 nm fluorescence (AID 1147).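 Further: signal reflects streptavidin binding to arrayed compounds as a control protein.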 The following applies: streptavidin binding, higher = more signal.
A short description of experiment [7]: small-molecule binders of probe aInhba, primary screen, biochemical, small-molecule microarray, 635/667 nm fluorescence (AID 1148).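 Further: score merges 667nm spot fluorescence with signal-to-noise for antibody binding to printed compounds.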 The following applies: higher = more signal.
Experiment [8] addresses Torsin-1A (Homo sapiens) (UniProt O14656). The experiment can be described thus: torsin A binders from cell lysate, primary screen, small-molecule microarray, wild-type, 635/667 nm (AID 1149). The following applies: COS7 hTOR1A-WT lysate, 635 nm fluorescence, higher = more signal.
Experiment [9] shares this target. Put plainly: small-molecule binders of mutant TOR1A in lysate, primary screen, cell lysate, small-molecule microarray, COS7 lysate, 635/667 nm fluorescence (AID 1150).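 Further: score pools 667 nm emission and signal to noise measuring lysate protein binding.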 The following applies: COS7 hTOR1A mutant lysate, 635 nm fluorescence, higher = more signal.
Experiment [10] has as its system Sonic hedgehog protein (Shh). Put plainly: small-molecule binders of Shh protein, primary screen, biochemical, small-molecule microarray, 635/667 nm fluorescence (AID 1151).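 Further: Shh protein binding to compounds spotted on small-molecule microarray slides; score combines spot fluorescence intensity with signal-to-noise across triplicate slides.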 The following applies: small-molecule microarray binding, 635 nm fluorescence; higher = more signal.
Experiment [11] is described as follows: E. coli DRC41 culture turbidity changes, primary screen, E. coli filamentation inducer project, strain DRC41, OD650, 48 h (AID 1152).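 Further: E. coli MC1000 strain DRC41 lacking acrAB efflux pump and sulA.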 The following applies: E. coli DRC41 (acrAB sulA), higher = more signal, called active from +8 up or from −8 down.
The nature of experiment [12]: small-molecule binders of probe aLefty1, primary screen, biochemical, small-molecule microarray, 635/667 nm fluorescence (AID 1153).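 Further: score merges spot fluorescence with signal-to-noise ratio from the scanned slide images.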 The following applies: higher = more signal.
Experiment [13] is described as follows: PSAC antagonists in infected red cells, primary screen, cell-based, P. falciparum Indochina, OD700, 1 h (AID 1154). The following applies: P. falciparum Indochina infected RBC osmotic lysis, higher = more signal, called active from +8 up or from −8 down.
The nature of experiment [14]: PSAC antagonists in infected red cells, primary screen, cell-based, P. falciparum Indochina, OD700, 2 h (AID 1155).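 Further: lysis reports solute entry through the parasite surface anion channel PSAC; channel blockers reduce lysis of infected cells.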 The following applies: P. falciparum Indochina infected erythrocytes, osmotic lysis OD700; higher = more signal, called active from +8 up or from −8 down.
Experiment [15] can be described thus: osmotic lysis modulators in infected erythrocytes, primary screen, PSAC antagonist project, cell-based, P. falciparum Indochina, OD700, 3 h (AID 1156). The following applies: higher = more signal, called active from +8 up or from −8 down.
Experiment [16] can be described thus: PSAC antagonists in infected red cells, primary screen, cell-based, P. falciparum Indochina, OD700, 18 h (AID 1157). The following applies: P. falciparum Indochina infected erythrocytes, osmotic lysis OD700, 18 h; higher = more signal, called active from +8 up or from −8 down.
The nature of experiment [17]: modulators of S6 phosphorylation in cells, primary screen, cell-based, A549, cytoblot, luminescence, serum-stimulated (AID 1158).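 Further: serum-stimulated A549 lung adenocarcinoma cells; signal is phosphorylated S6 detected by cytoblot immunostaining with HRP secondary.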 The following applies: A549 phospho-S6 cytoblot, 5 h, higher = more signal.
Experiment [18] has as its target NADPH oxidase 2 (Homo sapiens) (UniProt P04839). Put plainly: NOX2-dependent H2O2 signal modulators, primary screen, NOX inhibitor project, cell-based, HEK293-NOX2, PMA-stimulated, Amplex Red fluorescence (AID 1159). Further: test concentration not given here. The following applies: 45 min, higher = more signal, called active from +8 up or from −8 down.
Experiment [19] has as its target NADPH oxidase 4 (Homo sapiens) (UniProt Q9NPH5). Put plainly: NOX4-dependent H2O2 signal modulators, primary screen, NOX inhibitor project, cell-based, HEK293-NOX4, tetracycline-induced, Amplex Red fluorescence (AID 1160). The following applies: 45 min, higher = more signal, called active from +8 up or from −8 down.
Experiment [20] has as its target NADPH oxidase 5 (Homo sapiens) (UniProt Q96PH1). Put plainly: NOX5-dependent H2O2 signal modulators, primary screen, NOX inhibitor project, cell-based, HEK293-NOX5, Amplex Red fluorescence (AID 1161). The following applies: HEK293-NOX5, ionomycin, 45 min, higher = more signal.

Molecules are shown by their SMILES. Activity calls are given as the source filed them. Unless noted, how the calls were made is not given here.

Chain of Torsin-1A (Homo sapiens) (O14656 whole entry, looked up): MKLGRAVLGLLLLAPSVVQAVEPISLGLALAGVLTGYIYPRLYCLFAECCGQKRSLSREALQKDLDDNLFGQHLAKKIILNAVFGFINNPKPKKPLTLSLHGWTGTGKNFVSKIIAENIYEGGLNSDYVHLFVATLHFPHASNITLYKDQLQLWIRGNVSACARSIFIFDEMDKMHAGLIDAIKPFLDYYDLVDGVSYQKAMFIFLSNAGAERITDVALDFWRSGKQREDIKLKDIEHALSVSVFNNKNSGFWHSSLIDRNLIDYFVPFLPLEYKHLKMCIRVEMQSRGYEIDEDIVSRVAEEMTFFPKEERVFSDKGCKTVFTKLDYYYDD
Chain of NADPH oxidase 4 (Homo sapiens) (Q9NPH5 whole entry, looked up): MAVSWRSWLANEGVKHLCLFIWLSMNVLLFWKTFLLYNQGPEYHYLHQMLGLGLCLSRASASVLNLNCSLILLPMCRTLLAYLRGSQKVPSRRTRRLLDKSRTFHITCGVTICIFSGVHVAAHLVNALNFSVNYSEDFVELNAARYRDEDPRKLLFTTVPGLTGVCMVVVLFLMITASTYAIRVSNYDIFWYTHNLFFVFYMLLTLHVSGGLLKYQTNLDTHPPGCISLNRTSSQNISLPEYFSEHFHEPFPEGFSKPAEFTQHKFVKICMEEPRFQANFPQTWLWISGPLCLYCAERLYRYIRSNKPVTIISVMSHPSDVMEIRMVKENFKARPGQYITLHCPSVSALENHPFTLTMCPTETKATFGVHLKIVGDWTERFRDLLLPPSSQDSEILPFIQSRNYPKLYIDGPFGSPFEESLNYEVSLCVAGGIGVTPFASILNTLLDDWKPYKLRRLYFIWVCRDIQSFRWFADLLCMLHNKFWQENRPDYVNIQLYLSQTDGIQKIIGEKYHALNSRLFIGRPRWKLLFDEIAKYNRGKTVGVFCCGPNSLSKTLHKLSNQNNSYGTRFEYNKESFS
Chain of NADPH oxidase 2 (Homo sapiens) (P04839 whole entry, looked up): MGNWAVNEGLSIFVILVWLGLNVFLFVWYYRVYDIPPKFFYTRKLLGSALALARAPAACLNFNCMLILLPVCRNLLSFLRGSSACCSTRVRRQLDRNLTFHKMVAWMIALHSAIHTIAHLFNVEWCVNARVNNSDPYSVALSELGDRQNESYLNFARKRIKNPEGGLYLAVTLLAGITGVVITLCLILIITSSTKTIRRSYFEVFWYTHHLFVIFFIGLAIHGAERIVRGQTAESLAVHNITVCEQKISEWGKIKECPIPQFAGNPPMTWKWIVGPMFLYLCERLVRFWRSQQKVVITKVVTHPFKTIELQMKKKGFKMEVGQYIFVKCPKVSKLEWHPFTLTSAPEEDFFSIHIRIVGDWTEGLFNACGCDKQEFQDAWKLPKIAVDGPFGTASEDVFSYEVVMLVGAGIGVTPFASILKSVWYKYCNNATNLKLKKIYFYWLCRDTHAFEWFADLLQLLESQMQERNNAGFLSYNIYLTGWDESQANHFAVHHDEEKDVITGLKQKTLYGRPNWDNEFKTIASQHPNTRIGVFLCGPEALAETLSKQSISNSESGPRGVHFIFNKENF
Chain of Streptavidin (Streptomyces avidinii) (P22629 whole entry, looked up): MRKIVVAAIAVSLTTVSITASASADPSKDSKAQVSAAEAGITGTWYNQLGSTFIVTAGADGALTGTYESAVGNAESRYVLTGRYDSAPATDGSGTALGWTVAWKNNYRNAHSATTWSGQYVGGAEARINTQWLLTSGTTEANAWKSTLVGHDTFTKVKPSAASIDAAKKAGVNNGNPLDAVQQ
Chain of NADPH oxidase 5 (Homo sapiens) (Q96PH1 whole entry, looked up): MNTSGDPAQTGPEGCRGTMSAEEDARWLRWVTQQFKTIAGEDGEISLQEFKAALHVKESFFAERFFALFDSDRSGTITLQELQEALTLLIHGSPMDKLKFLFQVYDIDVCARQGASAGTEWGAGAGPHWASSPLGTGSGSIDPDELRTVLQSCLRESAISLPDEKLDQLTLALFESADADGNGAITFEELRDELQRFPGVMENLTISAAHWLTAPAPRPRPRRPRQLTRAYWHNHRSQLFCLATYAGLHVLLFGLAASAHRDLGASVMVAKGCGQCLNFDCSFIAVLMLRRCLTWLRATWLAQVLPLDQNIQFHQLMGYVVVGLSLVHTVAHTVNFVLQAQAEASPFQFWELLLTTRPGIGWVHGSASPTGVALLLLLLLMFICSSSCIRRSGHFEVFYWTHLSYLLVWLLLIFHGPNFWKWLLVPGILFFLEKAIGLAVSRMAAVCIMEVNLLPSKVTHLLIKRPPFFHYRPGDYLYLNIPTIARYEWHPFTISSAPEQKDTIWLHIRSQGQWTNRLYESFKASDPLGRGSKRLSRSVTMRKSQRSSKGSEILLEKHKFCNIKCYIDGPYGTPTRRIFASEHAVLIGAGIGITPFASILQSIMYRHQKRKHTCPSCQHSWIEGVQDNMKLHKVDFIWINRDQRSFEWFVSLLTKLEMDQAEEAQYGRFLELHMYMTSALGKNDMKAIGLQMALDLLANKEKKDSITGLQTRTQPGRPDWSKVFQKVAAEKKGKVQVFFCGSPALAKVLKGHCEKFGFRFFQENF

With `C=C(CCCC)/C(=C/C[C@H](OC(=O)c1ccncc1)c1ccc(OCCO)cc1)c1cnc2ccccc2c1`, the composite z-score in [1] is 0.766; in experiment [6], 1.83; in experiment [7], -0.0221; with Torsin-1A (Homo sapiens) [8] it was 1.03; with Torsin-1A (Homo sapiens) [9], 0.667; in [10], 1.4. This compound returned a composite z-score in [12] of 0.127. Further, the z-score was -1.17 (inactive) in [2]; 0.15 (inactive) in experiment [3]; 10.9 (active) in [4]; -0.574 (inactive) in experiment [5]; 0.339 (inactive) in [11]; 26.5 (active) in experiment [13]. The z-score is 11.9 (active) in experiment [14]; 1.98 (inactive) in experiment [15]; 1.31 (inactive) in experiment [16]; -0.594 in experiment [17]; -0.0888 (inactive) in experiment [18]; 0.589 (inactive) in [19]. This compound gave a z-score in experiment [20] of -0.964.
For the compound `NC(=O)NCC#Cc1ccc2c(c1)[C@]1(C(=O)N2)[C@H](c2ccc(OCCO)cc2)N2[C@H](c3ccccc3)[C@H](c3ccccc3)OC(=O)[C@H]2[C@@H]1C(=O)NC[C@H](O)c1ccccc1`, the composite z-score in experiment [1] was -0.138; in [6], 0.079; in [7], -0.0195; with Torsin-1A (Homo sapiens) [8] it was -0.17; with Torsin-1A (Homo sapiens) [9], -0.288; in [10], 0.398. Further, the composite z-score in experiment [12] came out at 0.0183. The z-score in experiment [2] is -2.86 (inactive); in experiment [3], 0.0532 (inactive); in experiment [4], -0.671 (inactive); in experiment [5], -0.648 (inactive); in [11], 2.63 (inactive); in experiment [13] it was 1.06 (inactive). Besides, the z-score was -0.573 (inactive) in experiment [14]; -0.88 (inactive) in experiment [15]; -1.81 (inactive) in [16]; 0.713 in experiment [17]; 2 (inactive) in experiment [18]; 0.314 (inactive) in [19]. The compound also displayed a z-score in experiment [20] of 0.742.
For `COC(=O)[C@]1(Cc2ccccc2)N=C(c2ccc(OCCCO)cc2)O[C@@H]1c1ccccc1CN=[N+]=[N-]`, the composite z-score in [1] is 0.239; in [6], -0.304; in experiment [7] it was 0.233; with Torsin-1A (Homo sapiens) [8], -0.133; in the experiment with Torsin-1A (Homo sapiens) [9] it was 0.104; in experiment [10] it was 0.895. Further, in experiment [12], the composite z-score came out at 0.25. The z-score in [2] was -5.39 (inactive); in experiment [3], -1.19 (inactive); in [4], 2.31 (inactive); in experiment [5] it was -1.5 (inactive); in experiment [11], -1.03 (inactive); in experiment [13], 27.2 (active). Further, the z-score in [14] was 24.7 (active); in experiment [15], 0.765 (inactive); in experiment [16] it was 4.7 (inactive); in experiment [17] it was 0.614; in experiment [18], -4.51 (inactive); in [19], -1.36 (inactive). In addition, the z-score in experiment [20] was -2.36.
Turning to `CC(C)=CCCC(C)=CC(O)C1C=CC2C(=O)NC(=O)C2N1Nc1ccccn1` (stereo not given), the composite z-score in [1] is 0.827; in experiment [6] it was 0.968; in experiment [7], -0.154; with Torsin-1A (Homo sapiens) [8], 1.61; with Torsin-1A (Homo sapiens) [9] it was 1.53; in [10] it was 2.08. Besides, the composite z-score in [12] is -0.864. The z-score is -0.614 (inactive) in experiment [2]; -0.564 (inactive) in experiment [3]; -0.333 (inactive) in [4]; -0.0179 (inactive) in [5]; -0.255 (inactive) in [11]; 0.494 (inactive) in experiment [13]. The z-score in [14] was -0.531 (inactive); in experiment [15], -0.725 (inactive); in [16] it was -1.94 (inactive); in [17], 0.585; in [18] it was -0.637 (inactive); in experiment [19] it was -1.61 (inactive). This compound returned a z-score in [20] of -0.467.
In the case of `CN(C)CCCNC(=O)[C@@]1(C)c2ccccc2C(=O)N(Cc2ccc(OC(F)(F)F)cc2)[C@H]1c1ccc(CO)cc1`, the composite z-score in experiment [1] was -0.13; in experiment [6], -1.04; in [7], 0.0778; with Torsin-1A (Homo sapiens) [8], -0.924; with Torsin-1A (Homo sapiens) [9], 0.332; in experiment [10], 0.447. The composite z-score in [12] was -0.104. Further, the z-score was -2.14 (inactive) in [2]; -1.04 (inactive) in experiment [3]; 1.06 (inactive) in experiment [4]; -0.175 (inactive) in [5]; -0.796 (inactive) in [11]; 1.53 (inactive) in [13]. The z-score in experiment [14] was -0.103 (inactive); in experiment [15] it was 2.79 (inactive); in experiment [16], 0.328 (inactive); in [17], 0.235; in [18], -0.607 (inactive); in [19], -0.303 (inactive). Further, the z-score in [20] is -1.63.
